Measured values as given in PubChem BioAssay (EPA / NIEHS).
Activity calls are given as the source filed them. The calls were made as follows: active = hit-call score of the fitted dose curve at least 0.9, where 1 is the maximum; inactive = score below 0.9.

How the values were obtained:
[1] = ATG_PBREM_CIS: Attagene CIS-FACTORIAL HepG2 Assay for human Phenobarbital-responsive Enhancer Module (PBREM) (AID 2282955); conditions: HepG2 PBREM cis-reporter, Attagene multiplexed transcription; actives raise or lower the signal
How it was run: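 Measures endogenous factor action on a phenobarbital-responsive enhancer module. HepG2 transiently carrying cis reporters, 24 h treatment, mRNA read-out by RT-PCR plus capillary electrophoresis.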

[2] = ATG_PXRE_CIS: Attagene CIS-FACTORIAL HepG2 Assay for human Pregnane X Receptor Element (PXRE) (AID 2282957); conditions: HepG2 Attagene CIS-FACTORIAL PXRE reporter, mRNA; actives raise or lower the signal
How it was run: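 Fluorescent capillary electrophoresis of amplified reporter cDNA gave the signal, collected 24 h after dosing HepG2 cells that held transfected cis-element reporter constructs.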

[3] = ATG_PPRE_CIS: Attagene CIS-FACTORIAL HepG2 Assay for human Peroxisome Proliferator-activated Response Element (PPRE) (AID 2282958); conditions: HepG2 PPRE cis-element reporter, Attagene transcription factor profiling; actives raise or lower the signal
How it was run: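 PPRE activity in HepG2: transient cis-reporter transfection, 24 h compound incubation, reporter mRNA by RT-PCR and CE fluorescence; gain/loss fitted against DMSO.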

[4] = ATG_RORE_CIS: Attagene CIS-FACTORIAL HepG2 Assay for human RAR-related Orphan Receptor Element (RORE) (AID 2282959); conditions: HepG2 Attagene cis-factorial RORE reporter, mRNA; actives raise or lower the signal
How it was run: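 A 24-hour exposure of transfected HepG2 hepatoma cells precedes RNA isolation and reporter RT-PCR. Labeled products are digested with HpaI and resolved by capillary electrophoresis, with gain or loss of signal scored relative to DMSO.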

[5] = ATG_Sox_CIS: Attagene CIS-FACTORIAL HepG2 Assay for human SRY-box transcription factor (SOX) (AID 2282960); conditions: HepG2 Attagene cis-factorial SOX reporter, mRNA; actives raise or lower the signal
How it was run: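 HepG2, cis reporter units, 24 h exposure. Reporter mRNA: RT-PCR → FAM labelling → HpaI → CE fluorescence. Bidirectional fit vs DMSO.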

[6] = target: Transcription factor Sp1 (Homo sapiens) (UniProt P08047); experiment: ATG_Sp1_CIS: Attagene CIS-FACTORIAL HepG2 Assay for human Specificity Protein 1 (Sp1) (AID 2282961); conditions: HepG2 Sp1 cis-reporter transcription, actives raise or lower the signal
Chain of Transcription factor Sp1 (Homo sapiens) (P08047 whole entry, looked up, the tested form may be a part): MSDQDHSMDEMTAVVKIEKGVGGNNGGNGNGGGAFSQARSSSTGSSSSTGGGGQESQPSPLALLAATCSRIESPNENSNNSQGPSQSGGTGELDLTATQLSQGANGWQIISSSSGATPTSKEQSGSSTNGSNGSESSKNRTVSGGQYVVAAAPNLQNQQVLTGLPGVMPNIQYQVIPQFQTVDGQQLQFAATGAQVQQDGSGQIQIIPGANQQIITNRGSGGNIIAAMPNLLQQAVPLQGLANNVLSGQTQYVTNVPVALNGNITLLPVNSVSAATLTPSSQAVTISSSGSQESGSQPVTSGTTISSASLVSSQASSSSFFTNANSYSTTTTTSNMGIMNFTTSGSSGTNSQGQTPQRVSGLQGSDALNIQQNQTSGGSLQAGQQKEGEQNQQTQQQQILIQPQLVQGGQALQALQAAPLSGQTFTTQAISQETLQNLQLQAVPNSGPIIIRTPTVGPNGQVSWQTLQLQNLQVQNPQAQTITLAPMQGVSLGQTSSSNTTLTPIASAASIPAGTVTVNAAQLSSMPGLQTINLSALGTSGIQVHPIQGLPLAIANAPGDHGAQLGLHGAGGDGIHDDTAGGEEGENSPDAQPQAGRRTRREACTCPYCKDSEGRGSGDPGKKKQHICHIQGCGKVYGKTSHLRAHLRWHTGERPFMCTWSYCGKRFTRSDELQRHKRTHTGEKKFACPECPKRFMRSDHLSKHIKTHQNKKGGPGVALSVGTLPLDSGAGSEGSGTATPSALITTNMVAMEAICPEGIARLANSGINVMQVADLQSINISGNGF
How it was run: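 Liver-derived HepG2 cells, cis-element reporter library, 24 h treatment; RNA isolated, cDNA amplified with reporter-specific primers, FAM-labeled fragments sized on capillary analyzer. DMSO baseline, bidirectional curve fit.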

[7] = ATG_SREBP_CIS: Attagene CIS-FACTORIAL HepG2 Assay for human Sterol Regulatory Element Binding (SREBP) (AID 2282962); conditions: HepG2 Attagene cis-factorial SREBP reporter, mRNA; actives raise or lower the signal
How it was run: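 Endogenous factor activity is measured in HepG2 through multiplexed reporter units under cis-element control. Following a 24 h incubation, reporter transcripts are reverse-transcribed, PCR-amplified and sized by capillary electrophoresis; activity is fitted in both directions relative to DMSO.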

[8] = target: Signal transducer and activator of transcription 3 (Homo sapiens) (UniProt P40763); experiment: ATG_STAT3_CIS: Attagene CIS-FACTORIAL HepG2 Assay for human Signal Transducer and Activator of Transcription 3 (STAT3) (AID 2282963); conditions: HepG2, Attagene cis-factorial STAT3 reporter transcription; actives raise or lower the signal
Chain of Signal transducer and activator of transcription 3 (Homo sapiens) (P40763 whole entry, looked up): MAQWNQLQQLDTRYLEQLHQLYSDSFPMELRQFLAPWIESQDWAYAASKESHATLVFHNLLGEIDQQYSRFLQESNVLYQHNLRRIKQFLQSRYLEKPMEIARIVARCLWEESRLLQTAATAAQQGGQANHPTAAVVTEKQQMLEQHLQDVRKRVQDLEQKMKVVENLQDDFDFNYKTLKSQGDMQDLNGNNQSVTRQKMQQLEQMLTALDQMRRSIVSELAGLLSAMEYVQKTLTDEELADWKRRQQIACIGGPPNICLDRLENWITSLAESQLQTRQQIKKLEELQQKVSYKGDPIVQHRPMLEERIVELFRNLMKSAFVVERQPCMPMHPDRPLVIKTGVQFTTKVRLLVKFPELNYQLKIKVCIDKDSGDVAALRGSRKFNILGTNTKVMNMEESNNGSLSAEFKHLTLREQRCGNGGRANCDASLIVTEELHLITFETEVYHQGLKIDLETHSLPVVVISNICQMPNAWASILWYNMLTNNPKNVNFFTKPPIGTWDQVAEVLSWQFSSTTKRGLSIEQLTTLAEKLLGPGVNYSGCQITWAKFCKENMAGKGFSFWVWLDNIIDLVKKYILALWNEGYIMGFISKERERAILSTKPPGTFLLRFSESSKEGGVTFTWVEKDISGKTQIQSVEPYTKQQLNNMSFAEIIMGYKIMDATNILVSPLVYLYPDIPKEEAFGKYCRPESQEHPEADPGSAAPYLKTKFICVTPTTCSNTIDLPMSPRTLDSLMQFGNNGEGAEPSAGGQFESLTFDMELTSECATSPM
How it was run: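 Readout is reporter transcript quantified by RT-PCR and capillary electrophoresis, with 6-FAM primer extension and HpaI digestion. Total RNA is taken 24 h after dosing transiently transfected HepG2 carrying cis-regulated reporter units. Bidirectional fit against DMSO.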

[9] = ATG_TA_CIS: Attagene CIS-FACTORIAL HepG2 Assay for human TA Basal Promoter (AID 2282964); conditions: HepG2 Attagene CIS-factorial TA basal promoter reporter; actives raise or lower the signal
How it was run: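 Transfected HepG2, 24 h compound exposure; RNA → RT-PCR → FAM primer extension → HpaI cut → CE fluorescence. Gain/loss-of-signal fitted against DMSO negative control. Background-control readout.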

CCOC(=O)CCC(C)=O
outcome [1]: inactive | outcome [2]: inactive | outcome [3]: inactive | outcome [4]: inactive | outcome [5]: inactive | outcome [6]: inactive | outcome [7]: inactive | outcome [8]: inactive | outcome [9]: inactive

O=C(O)CCC(F)(F)C(F)(F)C(F)(F)F
outcome [1]: inactive | outcome [2]: inactive | outcome [3]: inactive | outcome [4]: inactive | outcome [6]: inactive | outcome [7]: inactive | outcome [8]: inactive | outcome [9]: inactive

COCCC(=O)OC
outcome [1]: inactive | outcome [2]: inactive | outcome [3]: inactive | outcome [4]: inactive | outcome [6]: inactive | outcome [7]: inactive | outcome [8]: inactive

NC(=O)C(F)(F)C(F)(F)C(F)(F)C(F)(F)C(N)=O
outcome [1]: inactive | outcome [2]: inactive | outcome [3]: inactive | outcome [4]: inactive | outcome [5]: inactive | outcome [6]: inactive | outcome [7]: inactive | outcome [8]: inactive | outcome [9]: inactive

C[Si](Cl)(Cl)CCC(F)(F)C(F)(F)C(F)(F)C(F)(F)C(F)(F)C(F)(F)F
outcome [1]: inactive | outcome [2]: inactive | outcome [3]: inactive | outcome [4]: inactive | outcome [5]: inactive | outcome [6]: inactive | outcome [7]: inactive | outcome [8]: inactive | outcome [9]: inactive

CCC(=O)OC(C)c1ccccc1 (stereo unspecified)
outcome [1]: inactive | AC50 [2]: 26.5 µM (active) | outcome [3]: inactive | outcome [4]: inactive | outcome [6]: inactive | outcome [7]: inactive | outcome [8]: inactive

OCC(O)CC(F)(F)C(F)(F)C(F)(F)C(F)(F)F (stereo unspecified)
outcome [1]: inactive | outcome [2]: inactive | outcome [3]: inactive | outcome [4]: inactive | outcome [6]: inactive | outcome [7]: inactive | outcome [8]: inactive

O=C(O)CCC(F)(F)C(F)(F)C(F)(F)C(F)(F)C(F)(F)C(F)(F)C(F)(F)F
outcome [1]: inactive | outcome [2]: inactive | AC50 [3]: 64.4 µM (active) | outcome [4]: inactive | outcome [5]: inactive | outcome [6]: inactive | outcome [7]: inactive | outcome [8]: inactive | outcome [9]: inactive

CC(C)Nc1ccc(NC(C)C)c2c1C(=O)c1ccccc1C2=O
outcome [1]: inactive | AC50 [2]: 0.21 µM (active) | outcome [3]: inactive | outcome [4]: inactive | outcome [5]: inactive | outcome [6]: inactive | outcome [7]: inactive | outcome [8]: inactive | outcome [9]: inactive

CNS(=O)(=O)C(F)(F)C(F)(F)C(F)(F)C(F)(F)C(F)(F)C(F)(F)C(F)(F)C(F)(F)F
outcome [1]: inactive | AC50 [2]: 10.4 µM (active) | outcome [3]: inactive | outcome [4]: inactive | outcome [5]: inactive | outcome [6]: inactive | outcome [7]: inactive | outcome [8]: inactive | outcome [9]: inactive

C[C@]12CC[C@H]3C(=CCc4cc(O)ccc43)[C@@H]1CCC2=O
outcome [1]: inactive | AC50 [2]: 26.6 µM (active) | outcome [3]: inactive | outcome [4]: inactive | outcome [5]: inactive | outcome [6]: inactive | outcome [7]: inactive | outcome [8]: inactive | outcome [9]: inactive

C=C(C)C(=O)OCC(F)(F)C(F)(F)C(F)(F)C(F)F
outcome [1]: inactive | outcome [2]: inactive | outcome [3]: inactive | outcome [4]: inactive | outcome [6]: inactive | outcome [7]: inactive | outcome [8]: inactive | outcome [9]: inactive

C=CC(=O)OCC(F)(F)C(F)(F)C(F)(F)COC(=O)C=C
outcome [1]: inactive | outcome [2]: inactive | outcome [3]: inactive | outcome [4]: inactive | AC50 [5]: 29.1 µM (active) | AC50 [6]: 26.4 µM (active) | outcome [7]: inactive | outcome [8]: inactive

CC(=O)C=O
outcome [1]: inactive | outcome [2]: inactive | outcome [3]: inactive | outcome [4]: inactive | outcome [5]: inactive | outcome [6]: inactive | outcome [7]: inactive | outcome [8]: inactive | outcome [9]: inactive

OC(O)C(F)(F)C(F)(F)F
outcome [1]: inactive | outcome [2]: inactive | outcome [3]: inactive | outcome [4]: inactive | outcome [5]: inactive | outcome [6]: inactive | outcome [7]: inactive | outcome [8]: inactive

CCOCOCC
outcome [1]: inactive | outcome [2]: inactive | outcome [3]: inactive | outcome [4]: inactive | outcome [5]: inactive | outcome [6]: inactive | outcome [7]: inactive | outcome [8]: inactive | outcome [9]: inactive

OCC(O)CC(F)(F)C(F)(F)C(F)(F)C(F)(F)C(F)(F)C(F)(F)C(F)(F)C(F)(F)F (stereo unspecified)
outcome [1]: inactive | outcome [2]: inactive | outcome [3]: inactive | outcome [4]: inactive | outcome [5]: inactive | outcome [6]: inactive | outcome [7]: inactive | outcome [8]: inactive | outcome [9]: inactive

CCCCC(CC)COC(=O)c1ccc(N(C)C)cc1 (stereo unspecified)
outcome [1]: inactive | AC50 [2]: 8.25 µM (active) | AC50 [3]: 32.6 µM (active) | outcome [4]: inactive | outcome [5]: inactive | outcome [6]: inactive | outcome [7]: inactive | outcome [8]: inactive | outcome [9]: inactive

FC(F)(F)C(F)(F)C(F)(F)CC1CO1 (stereo unspecified)
outcome [1]: inactive | outcome [2]: inactive | outcome [3]: inactive | outcome [4]: inactive | outcome [6]: inactive | outcome [7]: inactive | outcome [8]: inactive

OCC(F)(F)C(F)(F)C(F)(F)C(F)(F)C(F)(F)C(F)(F)C(F)(F)C(F)(F)CO
outcome [1]: inactive | AC50 [2]: 16.6 µM (active) | outcome [3]: inactive | outcome [4]: inactive | outcome [5]: inactive | outcome [6]: inactive | outcome [7]: inactive | outcome [8]: inactive | outcome [9]: inactive

CCN=c1cc2oc3cc(NCC)c(C)cc3c(-c3ccccc3C(=O)OCC)c-2cc1C
outcome [1]: inactive | outcome [2]: inactive | AC50 [3]: 17 µM (active) | outcome [4]: inactive | AC50 [5]: 15.9 µM (active) | AC50 [6]: 9.7 µM (active) | AC50 [7]: 15.5 µM (active) | outcome [8]: inactive | AC50 [9]: 11.1 µM (active)

C=CC(=O)OCCC(F)(F)C(F)(F)C(F)(F)C(F)(F)F
outcome [1]: inactive | AC50 [2]: 43.8 µM (active) | outcome [3]: inactive | outcome [4]: inactive | outcome [5]: inactive | outcome [6]: inactive | outcome [7]: inactive | outcome [8]: inactive

CC(C)(C)c1cc(Cc2cc(C(C)(C)C)c(O)c(C(C)(C)C)c2)cc(C(C)(C)C)c1O
outcome [1]: inactive | AC50 [2]: 0.513 µM (active) | outcome [3]: inactive | outcome [4]: inactive | outcome [5]: inactive | outcome [6]: inactive | outcome [7]: inactive | outcome [8]: inactive | outcome [9]: inactive

CCN(CC)c1ccc(N=Nc2ccccc2)cc1
AC50 [1]: 8.89 µM (active) | AC50 [2]: 3.99 µM (active) | AC50 [3]: 4.8 µM (active) | AC50 [4]: 8.12 µM (active) | outcome [5]: inactive | outcome [6]: inactive | outcome [7]: inactive | AC50 [8]: 27.6 µM (active) | outcome [9]: inactive

CCOCN(C(=O)CS(=O)(=O)O)c1c(C)cccc1CC
outcome [1]: inactive | AC50 [2]: 42 µM (active) | outcome [3]: inactive | outcome [4]: inactive | outcome [6]: inactive | outcome [7]: inactive | outcome [8]: inactive | outcome [9]: inactive

OCC(F)(F)C(F)(F)C(F)(F)CO
outcome [1]: inactive | outcome [2]: inactive | outcome [3]: inactive | outcome [4]: inactive | outcome [5]: inactive | outcome [6]: inactive | outcome [7]: inactive | outcome [8]: inactive | outcome [9]: inactive

CCCCCCCCCCCCC[N+](C)(C)Cc1ccccc1
outcome [1]: inactive | outcome [2]: inactive | outcome [3]: inactive | outcome [4]: inactive | outcome [5]: inactive | outcome [6]: inactive | outcome [7]: inactive | outcome [8]: inactive

CN(C)C(C)(C)CO
outcome [1]: inactive | outcome [2]: inactive | outcome [3]: inactive | outcome [4]: inactive | outcome [5]: inactive | outcome [6]: inactive | outcome [7]: inactive | outcome [8]: inactive | outcome [9]: inactive

N#CCCOCCC#N
outcome [1]: inactive | outcome [2]: inactive | outcome [3]: inactive | outcome [4]: inactive | outcome [5]: inactive | outcome [6]: inactive | outcome [7]: inactive | outcome [8]: inactive | outcome [9]: inactive
